# A549 viability = Nrf2 qHTS screen for inhibitors: counterscreen for cytotoxicity; A549 ARE-Fluc cells, CellTiter-Fluor viability, 18-24 h; Potency, µM (top dose mostly 46 µM), for the others: at the highest dose activity change, negative = cytotoxicity, actives largely listed as inhibitors; 390,000 tested, 0.16% active; AID 504648, 2011; also: % is scaled to controls: 0 for no effect and ±100 for the full control effect
#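 Cytotoxicity counterscreen: CellTiter-Fluor fluorescence was measured in A549 ARE_Fluc cells after 18-24 h of compound exposure in a concentration series. The subsequent BugLite luminescent read reports ARE-luciferase activity.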
# Nrf2 ARE act = qHTS of Nrf2 Activators; AREc32 ARE-luciferase reporter (MCF7-derived line), luminescence, 24 h; Potency, µM (series often up to 46.1 µM), without a hit: at the top dose activation, usual class: activators; 410,000 tested, 0.31% active; AID 624171, 2012; also: % of control where 0% means no effect; nearly all actives have a fitted effect of over 65% in size
#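 Reporter line AREc32 (ARE-Fluc), seeded overnight in OPTI-MEM with 5% FBS; compound pin-transferred, 24 hr at 37 deg C, 5% CO2; luminescent read-out.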
# HepG2 tox = qHTS for Inhibitors of TGF-b: Cytotox Counterscreen; HepG2 CAGA-GFP viability, ATP luminescence, 18 h; Potency, µM (highest dose often 46.1 µM), without a hit: at the highest dose activity change, negative = cytotoxicity, usual class: cytotoxic; 410,000 tested, 0.76% active
#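 CellTiter-Glo luminescence gave cytotoxicity after 18 hours at 37 degrees C. The cells were HepG2 CAGA-GFP in 1% FBS DMEM, stimulated with 500 pg/mL TGF-beta after compound addition. %Activity was normalised to no-cell wells (complete cell-killing) and DMSO (no toxicity), and curves were fitted and classified.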
# Nrf2 inh = Nrf2 qHTS screen for inhibitors; A549 ARE-Fluc reporter, luciferase luminescence, 18-24 h; Potency, µM (highest dose often 46 µM), for inactives: at the top dose activity change, negative = inhibition, actives largely listed as inhibitors; 360,000 tested, 2.1% active; also: % is scaled to controls: 0 for no effect and ±100 for the full control effect; nearly all actives have a fitted effect of over 60% in size
#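 Nrf2 function is reported as luminescence of an ARE-controlled luciferase in A549 cells. Compounds were tested at several concentrations, and a CellTiter-Fluor read on the same wells flagged cytotoxicity.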
# TGFb SMAD3 inh = qHTS for Inhibitors of TGF-b. HepG2 CAGA-GFP TGF-b/SMAD3 reporter, GFP fluorescence, 18 h; TGF-beta stimulated, 500 pg/mL final. Potency, µM (doses to about 46.1 µM), for inactives: top-dose activity, negative = inhibition, most hits filed as inhibitors. 410,000 tested, 1.2% active; also: % is scaled to controls: 0 for no effect and ±100 for the full control effect; nearly all actives have a fitted effect of over 65% in size
#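 Cell-based qHTS in HEPG2 carrying a CAGA-GFP Smad reporter; compounds added before 500 pg/mL final TGF-beta, 18 h incubation at 37 degrees C, GFP fluorescence quantified per cell by imaging cytometry.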
# Starred values were filed as active, the others as inactive; ? = inconclusive; . = no result given; [ ] = remark or other dose. The list is not random: actives were taken first. Their share in the collection is about 3.6%. Calls follow the shape of the dose curve; as a rule, active = well fitted curve in the direction sought with a large enough effect; inconclusive = small, poorly fitted or top-dose-only effect, or another doubt; inactive = no such curve, though single readings can be large; an effect the other way counts as inactive or inconclusive. Potency is read from the fitted curve at half-maximal effect.
SMILES,A549 viability,Nrf2 ARE act,HepG2 tox,Nrf2 inh,TGFb SMAD3 inh
COCCCNCCOCCOc1ccc(Cl)cc1C(C)(C)C,-1%,7%,11µM*,5%,20µM*
Cc1ccc(C)c(C(=O)COc2ccc(C)nc2[N+](=O)[O-])c1,2%,?,-39%,.,?
CCOc1ccccc1NC(=O)c1nn(C)c2c1CSc1ccccc1-2,-13%,3%,-2%,18µM*,-11%
Cc1sc(NC(=O)c2ccccc2F)c(CN2CCCCC2C)c1C (stereo unspecified),-2%,13µM*,-27%,?,-34%
Cc1cc(SCC(=O)N/N=C/c2ccc(O)cc2O)c(C)cc1Br,-12%,1%,-21%,15µM*,0%
CC(=O)CCn1c(=O)n(CCC(C)=O)c(=O)n(CCC(C)=O)c1=O,-2%,0%,-25%,4%,-4%
Nc1c(Cl)cc(C2=NCCn3c2c2ccc([N+](=O)[O-])cc2[n+]3[O-])cc1Cl,?,?,-35%,5%,11µM*
COC(C(=O)Nc1ccc(S(=O)(=O)Nc2cccc3ccccc23)cc1)c1ccccc1 (stereo unspecified),-7%,0%[9.22 µM],31%,23µM*,?
Clc1ccc(-c2nc3ccccc3nc2-c2ccccc2)cc1,-2%,1%,3%,-5%,11%
COc1ccccc1NS(=O)(=O)c1cccc(C(=O)N/N=C/c2cn(-c3ccccc3)nc2-c2ccccc2)c1,-8%,2%,-2%,?,-6%
Cc1ccc(C(=O)NCc2ccc(N3CCN(C(=O)OC(C)(C)C)CC3)cc2)cc1,-3%,0%,-12%,-16%,-8%
COc1ccc2ccc3c(c2c1)N=C[C@]1(O3)N(C)c2ccccc2C1(C)C,-17%,15%,6.3µM*,-15%,?
COc1ccc(/C=C2\CCc3ccccc3C2=O)cc1Cn1cccn1,-17%,17%,-57%,2.3µM*,?
O=c1c2ccccc2sn1-c1ccccc1,-11%,?,-60%,8%,16µM*
Cn1c(=O)c2nc(NCc3ccccc3)sc2n(C)c1=O,-1%,2.5µM*,11%,?,6%
Cc1nn(Cc2ccc(Cl)c(Cl)c2)c(C)c1NC(=O)c1cc(-c2ccc3c(c2)OCO3)on1,?,4%,-102%,12µM*,?
COc1cccc(C(=O)NCCS(=O)(=O)NC(C)CCc2ccccc2)c1 (stereo unspecified),2%,0%,-10%,-3%,0%
O=S(=O)(O)c1ccc(N=Nc2ccccc2)cc1,-13%,2%,-20%,2%,-8%
O=c1ccc(N=Nc2ccccc2)ccc1O,16µM*,22%,18µM*,?,-25%
Nc1c(C(=O)NCCc2ccccc2)sc2nc(N3CCOCC3)c3c(c12)CCCC3,3%,0%,13%,?,-3%
CCN(CC)c1ccc(/C=C/c2cccc[n+]2C)c(OC)c1,7.3µM*,3%,-16%,5.8µM*,26%
CCCc1cc(-c2ccc(O)c(OCC)c2)c(C#N)c(N)n1,-9%,5%,-18%,4%,-20%
O=C(CN1CCCN(S(=O)(=O)c2ccc(Br)cc2)CC1)Nc1cccc(C(F)(F)F)c1,-4%,7%,-50%,?,7.9µM*
CCOc1cc(/C=C2\CCC/C(=C\c3cc(Cl)c(O)c(OCC)c3)C2=O)cc(Cl)c1O,?,?,7.9µM*,?,5µM*
CC1=NN(CCC#N)C(=O)/C1=C/c1ccc(N(C)C)cc1,-6%,3%,4%,6%,-2%
SMILES,A549 viability,Nrf2 ARE act,HepG2 tox,Nrf2 inh,TGFb SMAD3 inh
O=C(CSc1nnc(-c2cc3ccccc3cc2O)n1Cc1ccco1)c1ccc(F)cc1,.,9%,-37%,23µM*,?
Cc1cccc(C2CC(c3ccccc3)=NN2c2ccc(S(N)(=O)=O)cc2)c1 (stereo unspecified),.,4%,11µM*,.,?
O=C1NC(c2ccccc2)=N/C1=C/c1ccco1,-11%,4µM*,-1%,?,5%
O=C(CNS(=O)(=O)c1ccc(Br)s1)Nc1ccc2c(c1)OCCO2,0%,0%,-3%,11%,1%
CCN(C1CCCCC1)S(=O)(=O)c1ccc(S(=O)(=O)NCc2ccncc2)cc1,-2%,-1%,-19%,8.2µM*,?
Cc1nc2sc(C(N)=O)c(N)c2c2c1CCCC2,1%,0%,20µM*,19%,?
CC(C)CCOc1ccc(NC(=O)C2OC3OC(C)(C)OC3C3OC(C)(C)OC23)cc1 (stereo unspecified),-3%,-1%,8%,10%,-2%
O=C(O)Cn1cc(/C=N/Nc2ccc([N+](=O)[O-])cn2)c2ccccc21,?,23%,-17%,16%,1%
COc1cc(NC(=O)Nc2ccc3c(c2)OCO3)cc(OC)c1OC,-2%,4%,17%,7%,19%
Cc1ccc(NC(=O)c2cc3c([nH]c2=O)CC(C)(C)CC3=O)c(C)c1,-1%,0%,5%,12%,25%
CN1C(=O)c2ccccc2Sc2ccc(NC(=O)NCc3ccccc3Br)cc21,-11%,0%,-49%,11%,?
CC(C)OC(=O)CSc1nnc(-c2ccc([N+](=O)[O-])cc2)o1,-8%,0%,-17%,1%,-1%
CC1Cc2cc(S(=O)(=O)CCC(=O)Nc3ccc(Cl)cc3F)ccc2N1C(=O)C1CC1 (stereo unspecified),1%,1%,-13%,13µM*,?
CCN1CCN(c2ccc(Cl)cc2NC(=O)c2ccco2)CC1,?,-1%,-19%,-8%,19%
CCC(=O)N1CCN(c2cc(N3CCN(C)CC3)c(F)cc2[N+](=O)[O-])CC1,-2%,0%,-2%,2%,-4%
Cc1cc2ncn(/N=C/c3ccc([N+](=O)[O-])s3)c2cc1C,4%,?,-29%,?,0%
CCCCOc1ccc(C(=O)C(CN2CCOCC2)c2ccccc2)cc1 (stereo unspecified),-24%,?,-105%,?,?
